Assay [1] concerns the target Albumin (Bos taurus) (UniProt P02769). Description: bovine serum albumin binders on microarray, profiling panel, artefact control for SMM control protein annotation, biochemical, small-molecule microarray, Alexa647 label, 635/667 nm fluorescence (AID 1118).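 Further: score merges 667 nm emission intensity and signal-to-noise per printed compound spot.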 Conditions: BSA-A647 binding, fluorescence 635 nm, higher = more signal.
Assay [2] in a line: small-molecule microarray binders of probe aXIP, primary screen, biochemical, NeuroSMM set, 635/667 nm fluorescence (AID 1119).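 Further: probe is the protein aXip251-270 applied at 1 µg/mL to compound-printed slides; binding of probe to printed compounds measured as 667 nm fluorescence plus signal to noise.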 Conditions: higher = more signal, called active from +8 up or from −8 down.
Assay [3] is described as follows: small-molecule binders of probe aNOTCH3, primary screen, biochemical, small-molecule microarray, 635/667 nm fluorescence (AID 1120).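 Further: probe is a biotin-tagged antibody raised against NOTCH3 rather than NOTCH3 protein; score merges spot fluorescence near 667 nm with spot signal to noise.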 Conditions: higher = more signal.
Assay [4] in a line: small-molecule binders of probe aNOTCH2, primary screen, biochemical, small-molecule microarray, 635/667 nm fluorescence (AID 1121).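 Further: score merges feature fluorescence read at 667 nm with its signal to noise.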 As to conditions: higher = more signal.
Assay [5] deals with Carbonic anhydrase 2 (Homo sapiens) (UniProt P00918). Description: CAII small-molecule binders, profiling panel, biochemical, small-molecule microarray, Alexa647-labelled CAII (AID 1122). As to conditions: CAII-A647 binding fluorescence, higher = more signal.
Assay [6] can be described thus: COS7 lysate on small-molecule microarray, probe aHis, 635 nm (AID 1123).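 Further: z-score combines 667nm fluorescence intensity with signal-to-noise per printed compound spot.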 As to conditions: COS7 cell lysate, fluorescence, higher = more signal.
Assay [7] is described as follows: compound binding in COS7 lysate, probe aLAP1, primary screen, cell lysate, small-molecule microarray (AID 1124).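 Further: lysate comes from COS7 cells expressing LAP1 and is applied at 0.3 µg/mL; score merges spot fluorescence near 667 nm with signal-to-noise over triplicate slides.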 Conditions: probe aLAP1, fluorescence, higher = more signal.
The subject of assay [8] is Sam68 (KHDRBS1). Description: Sam68 small-molecule binders, primary screen, biochemical, small-molecule microarray, 635 nm fluorescence (AID 1125).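 Further: score merges 667 nm channel intensity with signal to noise over triplicate slides.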 As to conditions: small-molecule microarray binding, higher = more signal.
For assay [9], the system named is Chordin-like protein 2 (CHRDL2). Briefly: CHRDL2 small-molecule binders, primary screen, biochemical, small-molecule microarray, 635 nm fluorescence (AID 1126).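 Further: printed compound slides probed with Chrdl2 protein at 4 µg/mL for 1 h at 4 C; score merges 667 nm emission intensity with signal to noise over three replicate slides.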 As to conditions: small-molecule microarray binding, fluorescence 635 nm; higher = more signal.
Assay [10] concerns the target Concanavalin-A (Canavalia ensiformis) (UniProt P02866). Description: ConA small-molecule binders, primary screen, artefact control for SMM control protein annotation, biochemical, small-molecule microarray, Alexa647 label, 635 nm (AID 1127).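 Further: z combines 667 nm emission intensity with signal-to-noise across three replicate slides.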 Conditions: ConA-A647 binding fluorescence, higher = more signal.
Assay [11] is described as follows: anti-His antibody binders, primary screen, artefact control for SMM control protein annotation, biochemical, small-molecule microarray, 635 nm fluorescence (AID 1128).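 Further: score merges feature fluorescence with signal-to-noise for each printed compound spot.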 As to conditions: anti-His Alexa647 antibody binding, higher = more signal.
The test system of assay [12] is Human papillomavirus type 1a E7 protein (residues 1-88). Briefly: HPV1a E7 small-molecule binders, primary screen, biochemical, small-molecule microarray, residues 1-88, 635 nm (AID 1129). As to conditions: small-molecule microarray binding, fluorescence 635 nm; higher = more signal.
In assay [13] the target is Focal adhesion kinase 1 (Homo sapiens) (UniProt Q05397). Description: small-molecule microarray binders of FAK, primary screen, biochemical, 635/667 nm fluorescence, BSA, DTT (AID 1130).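 Further: composite of spot emission at 667 nm and signal to noise over triplicate slides.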 As to conditions: PTK2 binding, 635 nm fluorescence, higher = more signal.
Assay [14] concerns Fibrinogen (Alexa647-labelled). Description: fibrinogen binders on compound microarrays, profiling panel, artefact control for SMM control-protein annotation, biochemical, small-molecule microarray, 635/667 nm fluorescence (AID 1131).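 Further: z-score merges 667 nm fluorescence with per-spot signal-to-noise over triplicate slides.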 Conditions: fibrinogen-A647 binding fluorescence, higher = more signal.
The target of assay [15] is Follistatin (Homo sapiens) (UniProt P19883). Description: follistatin binders on small-molecule microarrays, primary screen, biochemical, small-molecule microarray, 635/667 nm fluorescence (AID 1132). As to conditions: FST binding, 635 nm fluorescence, higher = more signal.
Assay [16] has as its target Fibroblast growth factor 2 (Homo sapiens) (UniProt P09038). Description: FGF2 binders on small-molecule microarrays, primary screen, biochemical, small-molecule microarray, 635/667 nm fluorescence (AID 1133). As to conditions: small-molecule microarray binding, FGF2, fluorescence 635/667; higher = more signal.
The nature of assay [17]: mitochondrial membrane potential change in A549 cells, profiling panel, cell-based, JC-1 fluorescence, basal, 24 h, 100 nL (AID 1138).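 Further: A549 lung adenocarcinoma cells under basal conditions with no added stimulus; test concentration not given here.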 Conditions: higher = more signal.
For assay [18], the system named is Lefty1. Briefly: Lefty1 binders on small-molecule microarrays, primary screen, biochemical, small-molecule microarray, 635/667 nm fluorescence (AID 1139). As to conditions: small-molecule microarray binding, fluorescence 635/667; higher = more signal.
Assay [19] relates to wheat germ agglutinin (Triticum aestivum), Alexa647-labelled. Briefly: wheat germ agglutinin binders on compound microarrays, profiling panel, artefact control for SMM control-protein annotation, biochemical, small-molecule microarray, 635/667 nm fluorescence (AID 1140).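 Further: score merges 667 nm feature emission with signal to noise over triplicate slides.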 As to conditions: WGA-A647 binding, 635 nm fluorescence, higher = more signal.
Assay [20] addresses Luciferin 4-monooxygenase (Photinus pyralis) (UniProt P08659). Description: firefly luciferase enzyme inhibitors, primary screen, biochemical, luminescence, purified enzyme, 2006 set (AID 1141).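 Further: cell-free assay with purified firefly luciferase at 100 ng per well in PBS; test concentration not given here.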 Conditions: SteadyGlo luminescence, 30 min, higher = more signal, called active from +8 up or from −8 down.

Active and inactive are the calls of the source.

Sequence of Albumin (Bos taurus) (P02769 whole entry, looked up): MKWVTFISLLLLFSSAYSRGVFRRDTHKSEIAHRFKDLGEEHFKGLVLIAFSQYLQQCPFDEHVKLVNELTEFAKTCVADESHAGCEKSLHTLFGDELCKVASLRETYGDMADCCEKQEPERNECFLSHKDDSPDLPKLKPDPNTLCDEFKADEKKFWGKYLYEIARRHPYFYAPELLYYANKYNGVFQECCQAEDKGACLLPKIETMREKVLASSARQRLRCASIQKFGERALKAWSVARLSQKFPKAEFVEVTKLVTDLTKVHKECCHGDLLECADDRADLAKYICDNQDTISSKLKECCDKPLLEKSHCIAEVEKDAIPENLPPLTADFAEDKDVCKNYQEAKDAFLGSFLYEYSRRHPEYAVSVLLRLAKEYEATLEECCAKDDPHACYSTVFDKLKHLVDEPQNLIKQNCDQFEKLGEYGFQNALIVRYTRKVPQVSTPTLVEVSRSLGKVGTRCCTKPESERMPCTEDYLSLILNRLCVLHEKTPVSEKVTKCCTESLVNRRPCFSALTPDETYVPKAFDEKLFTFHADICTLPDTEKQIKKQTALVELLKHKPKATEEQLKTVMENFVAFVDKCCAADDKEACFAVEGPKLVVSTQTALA
Sequence of Focal adhesion kinase 1 (Homo sapiens) (Q05397 whole entry, looked up): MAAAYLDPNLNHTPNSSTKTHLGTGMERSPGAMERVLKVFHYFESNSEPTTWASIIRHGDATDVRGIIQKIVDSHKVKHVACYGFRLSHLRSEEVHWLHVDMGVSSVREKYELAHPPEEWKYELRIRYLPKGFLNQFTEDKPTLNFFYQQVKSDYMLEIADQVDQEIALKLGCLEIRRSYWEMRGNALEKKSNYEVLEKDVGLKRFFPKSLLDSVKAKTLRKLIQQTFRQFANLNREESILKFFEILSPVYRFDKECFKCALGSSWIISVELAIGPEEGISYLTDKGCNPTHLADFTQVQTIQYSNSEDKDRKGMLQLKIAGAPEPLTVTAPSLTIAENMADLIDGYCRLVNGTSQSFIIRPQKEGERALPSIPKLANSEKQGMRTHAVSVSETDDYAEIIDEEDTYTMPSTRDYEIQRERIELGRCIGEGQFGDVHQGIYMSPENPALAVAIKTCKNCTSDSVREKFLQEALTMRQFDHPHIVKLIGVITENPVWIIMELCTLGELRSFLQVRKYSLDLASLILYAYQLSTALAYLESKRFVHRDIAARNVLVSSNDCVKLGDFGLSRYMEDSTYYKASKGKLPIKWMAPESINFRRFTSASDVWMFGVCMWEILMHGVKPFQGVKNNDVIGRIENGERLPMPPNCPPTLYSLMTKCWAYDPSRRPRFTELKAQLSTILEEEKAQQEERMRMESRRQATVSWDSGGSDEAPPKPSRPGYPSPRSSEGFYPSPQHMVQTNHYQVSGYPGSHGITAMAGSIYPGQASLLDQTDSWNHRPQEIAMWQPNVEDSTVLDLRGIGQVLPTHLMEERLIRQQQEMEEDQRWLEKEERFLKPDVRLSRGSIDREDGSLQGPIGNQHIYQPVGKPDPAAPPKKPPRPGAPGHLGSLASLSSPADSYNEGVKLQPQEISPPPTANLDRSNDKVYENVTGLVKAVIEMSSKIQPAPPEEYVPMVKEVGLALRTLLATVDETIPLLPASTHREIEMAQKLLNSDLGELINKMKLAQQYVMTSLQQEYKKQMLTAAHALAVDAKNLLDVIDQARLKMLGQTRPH
Sequence of Follistatin (Homo sapiens) (P19883 whole entry, looked up): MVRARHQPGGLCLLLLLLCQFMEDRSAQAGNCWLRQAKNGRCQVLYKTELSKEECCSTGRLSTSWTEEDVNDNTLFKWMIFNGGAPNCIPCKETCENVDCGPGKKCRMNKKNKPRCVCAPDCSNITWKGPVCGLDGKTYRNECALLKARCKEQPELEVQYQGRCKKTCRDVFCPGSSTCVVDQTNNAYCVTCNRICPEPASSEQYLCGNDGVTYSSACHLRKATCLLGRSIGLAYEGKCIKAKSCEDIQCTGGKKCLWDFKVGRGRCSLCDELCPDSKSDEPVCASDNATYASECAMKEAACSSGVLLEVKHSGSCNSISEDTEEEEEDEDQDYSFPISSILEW
Sequence of Fibroblast growth factor 2 (Homo sapiens) (P09038 whole entry, looked up): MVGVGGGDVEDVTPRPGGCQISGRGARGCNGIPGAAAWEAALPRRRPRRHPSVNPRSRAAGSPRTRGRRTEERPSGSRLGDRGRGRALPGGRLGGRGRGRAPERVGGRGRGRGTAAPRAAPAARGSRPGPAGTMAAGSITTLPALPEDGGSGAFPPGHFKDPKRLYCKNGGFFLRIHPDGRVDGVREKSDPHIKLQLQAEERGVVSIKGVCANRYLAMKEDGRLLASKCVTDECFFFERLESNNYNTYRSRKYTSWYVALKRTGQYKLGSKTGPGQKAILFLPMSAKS
Sequence of Concanavalin-A (Canavalia ensiformis) (P02866 whole entry, looked up): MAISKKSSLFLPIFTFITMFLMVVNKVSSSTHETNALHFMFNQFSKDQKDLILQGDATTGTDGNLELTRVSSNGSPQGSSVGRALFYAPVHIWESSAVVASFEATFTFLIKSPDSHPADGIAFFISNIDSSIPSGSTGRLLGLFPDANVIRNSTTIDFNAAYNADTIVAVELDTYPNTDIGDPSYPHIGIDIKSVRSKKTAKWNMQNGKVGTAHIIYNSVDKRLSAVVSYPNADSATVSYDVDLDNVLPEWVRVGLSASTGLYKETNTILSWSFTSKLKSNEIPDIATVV
Sequence of Luciferin 4-monooxygenase (Photinus pyralis) (P08659 whole entry, looked up): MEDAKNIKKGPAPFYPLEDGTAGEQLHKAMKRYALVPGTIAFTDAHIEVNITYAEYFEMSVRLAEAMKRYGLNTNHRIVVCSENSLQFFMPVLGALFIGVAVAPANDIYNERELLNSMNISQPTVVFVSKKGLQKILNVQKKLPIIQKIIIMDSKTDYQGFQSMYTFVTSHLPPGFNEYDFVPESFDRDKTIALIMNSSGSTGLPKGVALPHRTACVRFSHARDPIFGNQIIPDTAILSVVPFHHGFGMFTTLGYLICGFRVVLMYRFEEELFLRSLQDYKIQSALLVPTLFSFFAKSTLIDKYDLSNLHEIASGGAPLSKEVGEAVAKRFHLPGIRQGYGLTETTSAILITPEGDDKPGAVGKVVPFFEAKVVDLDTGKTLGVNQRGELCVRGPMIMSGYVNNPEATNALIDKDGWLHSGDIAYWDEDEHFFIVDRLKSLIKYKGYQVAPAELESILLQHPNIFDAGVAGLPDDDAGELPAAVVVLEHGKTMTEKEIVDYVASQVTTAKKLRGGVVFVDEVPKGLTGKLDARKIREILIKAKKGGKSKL

In the case of `COc1ccc([C@H]2OC[C@@H]3CCC(=O)N32)cc1`, the composite z-score in assay [1] was 0.626; in [3], 0.0948; in assay [4], -0.161; in assay [5], 0.286; in [6] it was -0.215; in assay [7], 0.552. Further, the composite z-score in assay [8] came out at 0.382; in assay [9], 0.504; in assay [10], 0.3; in [11], 0.822; in assay [12], 1.02; in [13], 0.0902. For the same compound, the composite z-score in assay [14] amounted to 0.362; in assay [15], 0.886; in [16] it was 0.031; in [18], 1.36; in assay [19], 0.329. The composite Z-score in [2] is 1.42 (inactive). Besides, the z-score in [17] is 0.779; in assay [20] it was -0.699 (inactive).

On to `CC(C)[Si](C#C[Si](C(C)C)(C(C)C)C(C)C)(O[C@H](C)c1cn(Cc2ccccc2)nn1)C(C)C`, for which the composite z-score in [1] was 0.551; in assay [3] it was 0.379; in assay [4], -0.0956; in assay [5] it was 0.48; in assay [6] it was 0.664; in assay [7] it was 0.177. The composite z-score in assay [8] stood at 1.03; in assay [9], 0.289; in assay [10], 0.598; in assay [11], 0.386; in assay [12] it was 1.01; in assay [13] it was 0.677. The composite z-score stood at 0.872 in [14]; 0.509 in assay [15]; 0.427 in [16]; 0.56 in [18]; 0.502 in assay [19]. Further, in assay [2], the composite Z-score is -0.539 (inactive). Further, the z-score in [17] was 0.0378; in assay [20], -0.398 (inactive).

With `CC(C)NC(=O)[C@@H]1c2ccccc2C(=O)N(C(C)C)[C@H]1c1ccc(CO)cc1`, the composite z-score in [1] was -0.163; in [3], -0.215; in [4] it was -0.179; in assay [5], 0.644; in [6], 2.97; in assay [7], 0.338. Besides, the composite z-score in assay [8] is 0.637; in assay [9] it was -1.38; in [10], 0.185; in [11], -1.51; in assay [12] it was -0.0425; in assay [13], 0.459. The composite z-score in [14] was -0.782; in [15], -0.681; in assay [16], -0.963; in assay [18] it was -0.936; in [19] it was -0.608. Besides, in [2], the composite Z-score is -0.174 (inactive). Also, the z-score is 1.58 in assay [17] and -0.784 (inactive) in assay [20].

Consider `O=C1C2C=CC(C(O)c3cc(C(F)(F)F)cc(C(F)(F)F)c3)N(Nc3ccccc3)C2C(=O)N1c1ccccc1` (stereo not given), for which the composite z-score was -0.0814 in assay [1]; 0.0435 in [3]; -0.101 in assay [4]; 0.723 in assay [5]; 2.51 in [6]; -0.233 in assay [7]. For the same compound, the composite z-score is 1.04 in [8]; -0.357 in [9]; -0.236 in assay [10]; 0.692 in [11]; 1.27 in [12]; 0.838 in assay [13]. For the same compound, the composite z-score in assay [14] is 0.462; in assay [15] it was 0.0145; in [16] it was -0.601; in assay [18] it was 0.192; in [19], 0.173. For the same compound, the composite Z-score in assay [2] is 0.837 (inactive). Also, the values for the z-score in assay [17] and in assay [20] were -0.424 and -1.47 (inactive), respectively.

As for `N#Cc1ccc(C(O)C2C=CC3C(=O)N(c4ccccc4)C(=O)C3N2Nc2ccccc2F)cc1` (stereo not given), the composite z-score in assay [1] was 1.01; in assay [3], 0.173; in [4], -0.0771; in assay [5], 0.675; in assay [6], 1.99; in assay [7], 0.555. Moreover, the composite z-score in assay [8] was 0.864; in assay [9], -0.284; in [10], 0.883; in assay [11], 2.59; in assay [12], 1.05; in assay [13] it was 0.152. Further, the composite z-score in assay [14] worked out at 0.97; in [15] it was 0.269; in assay [16], 0.191; in [18], 0.284; in assay [19] it was 0.144. In [2], the composite Z-score is -0.187 (inactive). Also, the z-score in [17] is 0.0535; in assay [20], 1.79 (inactive).

For `CCCCC(=C=CC[C@@H](O)c1ccc(CO)o1)CCO`, the composite z-score in assay [1] was -0.276; in [3], 0.0261; in assay [4] it was -0.044; in assay [5] it was 0.595; in [6], -0.0845; in assay [7] it was 0.24. Moreover, the composite z-score in [8] is 1.17; in assay [9], 0.29; in assay [10], 0.119; in [11], 1.05; in [12], 0.0355; in [13] it was -0.347. The composite z-score in assay [14] was -0.313; in [15], 1.14; in assay [16], 1.13; in assay [18] it was 1.08; in assay [19], 0.55. Besides, the composite Z-score in [2] was -0.35 (inactive). Also, the z-score is 0.622 in assay [17] and -2.51 (inactive) in assay [20].

The record behind these values is PubChem BioAssay.
